In PubChem BioAssay (EPA / NIEHS):
The source made the active and inactive calls. Rule for the calls: active = hit-call score of the fitted dose curve at least 0.9, where 1 is the maximum; inactive = score below 0.9.

Experiment: BSK_LPS_SRB: Viability Assessment in the BioMAP Diversity Plus: LPS Assay (AID 2283079);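 note: fitted in both directions against DMSO so loss or gain of signal counts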
Conditions: primary human HUVEC with PBMC
Protocol: BSK_LPS is a cell-based, multiplexed-readout assay that uses umbilical vein endothelium and peripheral blood mononuclear cells, a human vascular primary cell co-culture, with measurements taken at 24 hours after chemical dosing in a 96-well plate.BSK_LPS_SRB is an assay component measured in the BSK_LPS assay. It measures 0.1% sulforhodamine related to cell death using Sulforhodamine staining technology.Data from the assay component BSK_LPS_SRB was analyzed into 1 assay endpoint. This assay endpoint, BSK_LPS_SRB, was analyzed with bidirectional fitting relative to DMSO as the negative control and baseline of activity. Using a type of viability reporter, gain or loss-of-signal activity can be used to understand changes in the signaling. Furthermore, this assay endpoint can be referred to as a primary readout, because this assay has produced multiple assay endpoints where this one serves a signaling function. To generalize the intended target to other relatable targets, this assay endpoint is annotated to the cell morphology intended target family, where the subfamily is cell conformation.
The levels of cell surface (or secreted, indicated by the prefix "s") biomarker endpoints were measured by ELISA. Overt cytotoxicity to cells in confluent adherent cultures (all systems other than the BT system) was assessed by measuring total protein levels using sulforhodamine B (SRB) staining in parallel cultures at the time of biomarker measurements, indicated as SRB endpoints. For proliferation assays for adherent cell types, individual cell types are cultured at sub-confluence and relative cell numbers quantified by SRB staining at time points optimized for each system (48 h: 3C and CASM3C systems; 72 h: BT and HDF3CGF systems; 96 h: SAg system). SRB was performed by staining cells with 0.1% SRB after fixation with 10% TCA and reading wells at 560 nm.Viability and proliferation of PBMC (T cells) was quantified by Alamar Blue reduction for the SAg and BT systems. For PBMC viability (referred to as PBMC Cytotoxicity within the assay endpoint names), cells were plated (75,000/well in a 96-well plate) and then chemical samples added for 1 h before addition of activators, SEB and TSST-1 (20 ng/mL final concentration each). Cells were incubated for 90 h. Then, Alamar Blue (20 uL/well) (Invitrogen, Cat DAL1100) was added for 6 h, and the plates were read with a fluorescence microplate reader at 546/580 nm (excitation/emission). For PBMC proliferation, cells were plated and activated as above but incubated for only 16 h prior to addition of Alamar Blue. Plates were read after 6 h.

Row | SMILES | outcome | AC50
1 | COc1cc(OC)nc(NC(=O)NS(=O)(=O)c2cc(NC=O)ccc2C(=O)N(C)C)n1 | inactive | 
2 | COP(=S)(OC)Oc1ccc([N+](=O)[O-])cc1 |  | 10.5 µM (active)
3 | C#CCN1C(=O)COc2cc(F)c(N3C(=O)C4=C(CCCC4)C3=O)cc21 | inactive | 
4 | CCCN(CCOc1c(Cl)cc(Cl)cc1Cl)C(=O)n1ccnc1 |  | 31.4 µM (active)
5 | COc1nn(CSP(=S)(OC)OC)c(=O)s1 | inactive | 
6 | COP(=S)(OC)Oc1ccc(SC)c(C)c1 |  | 30.6 µM (active)
7 | CC1(C)C(C=C(Cl)Cl)C1C(=O)OC(C#N)c1ccc(F)c(Oc2ccccc2)c1 (stereo not given) |  | 6.63 µM (active)
8 | N#Cc1c(Cl)c(Cl)c(Cl)c(C#N)c1Cl |  | 3.65 µM (active)
9 | CC1(c2ccc(Oc3ccccc3)cc2)OC(=O)N(Nc2ccccc2)C1=O (stereo not given) |  | 31 µM (active)
10 | CCc1ccc(C(=O)NN(C(=O)c2cc(C)cc(C)c2)C(C)(C)C)cc1 | inactive | 
11 | COP(=O)(OC)OC=C(Cl)Cl | inactive | 
12 | [2H]C1([2H])[n+]2ccccc2-c2cccc[n+]2C1([2H])[2H] | inactive | 
13 | Cc1[nH]c(=O)n(C(C)(C)C)c(=O)c1Cl | inactive | 
14 | O=C(NC(=O)c1c(F)cccc1F)Nc1ccc(OC(F)(F)C(F)OC(F)(F)F)c(Cl)c1 (stereo not given) | inactive | 
15 | C[C@H]1[C@H](c2ccc(Cl)cc2)SC(=O)N1C(=O)NC1CCCCC1 |  | 10.9 µM (active)
16 | O=C1c2ccccc2C(=O)N1SC(Cl)(Cl)Cl |  | 0.303 µM (active)
17 | CCCN(CCC)c1c([N+](=O)[O-])cc(C(F)(F)F)cc1[N+](=O)[O-] | inactive | 
18 | O=C(O)CCCOc1ccc(Cl)cc1Cl | inactive | 
19 | CCOc1nc(NC)nc(NC(=O)NS(=O)(=O)c2ccccc2C(=O)OC)n1 | inactive | 
20 | CC(C)(C)C(O)C(Oc1ccc(Cl)cc1)n1cncn1 (stereo not given) | inactive | 

Row | SMILES | outcome | AC50
21 | CCC(C)(C)C(=O)OC1=C(c2ccc(Cl)cc2Cl)C(=O)OC12CCCCC2 |  | 28.6 µM (active)
22 | COC(=O)c1ccccc1CS(=O)(=O)NC(=O)Nc1nc(OC)cc(OC)n1 | inactive | 
23 | CNC(=O)/C=C(\C)OP(=O)(OC)OC | inactive | 
24 | CNC(=O)Oc1ccccc1OC(C)C | inactive | 
25 | O=[N+]([O-])c1c(Cl)c(Cl)c(Cl)c(Cl)c1Cl | inactive | 
26 | O=C(O)COc1ccc(Cl)cc1Cl | inactive | 
27 | O=C(O)C(F)(F)C(F)(F)C(F)(F)C(F)(F)C(F)(F)C(F)(F)C(F)(F)F | inactive | 
28 | CN1CSC(=S)N(C)C1 | inactive | 
29 | O=S(=O)(O)C(F)(F)C(F)(F)C(F)(F)C(F)(F)C(F)(F)C(F)(F)C(F)(F)C(F)(F)F | inactive | 
30 | ClC1C(Cl)C(Cl)C(Cl)C(Cl)C1Cl (stereo not given) | inactive | 
31 | CCS(=O)(=O)c1cccnc1S(=O)(=O)NC(=O)Nc1nc(OC)cc(OC)n1 | inactive | 
32 | Cc1cc(C)nc(NC(=O)NS(=O)(=O)c2ccccc2C(=O)OC2COC2)n1 | inactive | 
33 | CCOC1Oc2ccc(OS(C)(=O)=O)cc2C1(C)C (stereo not given) | inactive | 
34 | N#CN | inactive | 
35 | CC[C@H](C)[C@H]1O[C@]2(C=C[C@@H]1C)C[C@@H]1C[C@@H](C/C=C(\C)[C@@H](O[C@H]3C[C@H](OC)[C@@H](O[C@H]4C[C@H](OC)[C@@H](O)[C@H](C)O4)[C@H](C)O3)[C@@H](C)/C=C/C=C3\CO[C@@H]4[C@H](O)C(C)=C[C@@H](C(=O)O1)[C@]34O)O2 (tested in a mixture with another compound) |  | 6.41 µM (active)
36 | CC(C)N(C(=O)COc1nnc(C(F)(F)F)s1)c1ccc(F)cc1 | inactive | 
37 | CNC(=O)Oc1cccc(N=CN(C)C)c1 | inactive | 
38 | CNC(=O)CSP(=S)(OC)OC | inactive | 
39 | CCOCN(C(=O)CCl)c1c(C)cccc1CC |  | 22.7 µM (active)
40 | Clc1ccccc1-c1nnc(-c2ccccc2Cl)nn1 | inactive | 
